# Test results: PubChem BioAssay (Tox21)
# Unmarked numbers belong to inactive results. Inconclusive results are not listed. A call without a number means that no potency is given here. Active and inactive are the calls of the source. Unless noted, calls come from the whole dose curve; as a rule, active = well fitted curve in the direction sought with a large enough effect in the repeat runs; inconclusive = weak or mixed curves; inactive = no such curve, though single readings can be large; an effect the other way counts as inactive or inconclusive.
# Assays:
# [1] = qHTS assay to identify small molecule antagonists of the estrogen related receptor (ERR) signaling pathway from Tox21 library - cell viability counter screen (AID 1224834); note: nearly all actives have a fitted effect of over 30% in size; note: potency is the fitted concentration of half-maximal effect
# Method in brief: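 Viability readout (CellTiter-Fluor fluorescence, 30 min at 37 C) multiplexed with the ERR assay; cells treated 17.5 h at 37 C with compounds delivered in DMSO.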
# [2] = molecular target: Luciferin 4-monooxygenase (Photinus pyralis) (UniProt P08659); test: qHTS assay to identify small molecule inhibitors of firefly luciferase (AID 1224835); note: nearly all actives have a fitted effect of over 25% in size
# Method in brief: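 Inhibition of purified Photinus luciferase is measured by luminescence. Substrate levels (D-luciferin, ATP) sit at their KM values. Each compound is tested in a concentration series.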
# [3] = qHTS assay to identify small molecule agonists of the constitutive androstane receptor (CAR) signaling pathway - cell viability counter screen (AID 1224836); note: nearly all actives have a fitted effect of over 45% in size
# Method in brief: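 Compound titrations (15 concentrations) went onto HepG2-CYP2B6-hCAR cells 4 h after seeding, alongside PK11195 at a final 0.75 uM; a 23 h, 37 C/5% CO2 incubation preceded CellTiter-Fluor viability measurement.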
# [4] = molecular target: Nuclear receptor subfamily 1 group I member 3 (Homo sapiens) (UniProt Q14994); test: qHTS assay to identify small molecule antagonists of the constitutive androstane receptor (CAR) signaling pathway (AID 1224838);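 note: HepG2 cells stably expressing hCAR with CYP2B6 luciferase reporter stimulated by CITCO; nearly all actives have a fitted effect of over 40% in size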
# Method in brief: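 Quantitative HTS in double-stable HepG2-CYP2B6-hCAR cells. After 4 h plating, cells get compound (15 concentrations) and CITCO at 50 nM final, incubate 24 h at 37 C, then ONE-Glo luminescence is read.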
# [5] = molecular target: Nuclear receptor subfamily 1 group I member 3 (Homo sapiens) (UniProt Q14994); test: qHTS assay to identify small molecule agonists of the constitutive androstane receptor (CAR) signaling pathway (AID 1224839);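 note: HepG2 cells stably carrying human CAR and a CYP2B6 luciferase reporter; nearly all actives have a fitted effect of over 15% in size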
# Method in brief: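 In this screen, CAR-driven CYP2B6 promoter activity is measured by luminescence in HepG2-CYP2B6-hCAR cells after 24 h with test compounds and 0.75 uM PK11195 (final concentration).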
# [6] = qHTS assay to identify small molecule antagonists of the estrogen related receptor signaling pathway with the pleiotropic PPARgamma coactivator (PGC) from Tox21 10K library - cell viability counter screen (AID 1224840; active = well fitted cell-killing curve with a large enough effect in the repeat runs, not every such curve was filed as active; note: nearly all actives have a fitted effect of over 40% in size)
# Method in brief: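 Compounds in DMSO, alongside positive and negative controls, were pinned onto PGC/ERR cells (2,000 per well). Exposure lasted 17.5 hours at 37 C, followed by a 30-minute CellTiter-Fluor incubation and fluorescence reading.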
# [7] = qHTS assay to identify small molecule antagonists of the estrogen related receptor signaling pathway with the pleiotropic PPARgamma coactivator (PGC) from Tox21 10K library (AID 1224841; call rule not given here; note: actives are mostly falling curves and most rising ones were filed inactive; nearly all actives have a fitted effect of over 50% in size; note: potency is the fitted concentration of half-maximal effect)
# Method in brief: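 Compound exposure ran 18 hours at 37 C in PGC/ERR cells (2,000/well) that had first rested 6 hours in a 37 C/5% CO2 incubator. Luciferase activity was then detected with One-Glo after a 30-minute room-temperature step.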
# [8] = qHTS assay to identify small molecule agonists of the estrogen related receptor signaling pathway with the pleiotropic PPARgamma coactivator (PGC) from Tox21 10K library (AID 1224842); note: nearly all actives have a fitted effect of over 15% in size
# Method in brief: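 Luminescence from One-Glo (30 min, room temperature) measured after PGC/ERR cells had 18 h at 37 C with pinned compound (23 nL in DMSO). Cells had been seeded at 2,000 per well and pre-incubated 6 h.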
# [9] = molecular target: Thyrotropin receptor (Homo sapiens) (UniProt P16473); test: qHTS assay to identify small molecule agonists of the thyroid stimulating hormone receptor (TSHR) signaling pathway (AID 1224843; calls by dose curve; note: nearly all actives have a fitted effect of over 45% in size)
# Method in brief: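 Screening of the Tox21 10K collection used HEK293 cells engineered with TSHR at 800 cells per well. After a 30-min room-temperature compound exposure, HTRF cAMP reagents were added and fluorescence recorded 1 h later.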
# [10] = qHTS assay to identify small molecule agonists of the hypoxia (HIF-1) signaling pathway - cell viability counter screen (AID 1224844; calls by dose curve; note: nearly all actives have a fitted effect of over 50% in size; note: potency is the fitted concentration of half-maximal effect)
# Method in brief: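 Luminescent ATP content (CellTiter-Glo, 30 min, room temperature) served as the viability measure in HRE-bla ME-180 cells exposed to compounds for 17 hrs in low-serum medium (0.5% dialyzed FBS).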
# [11] = qHTS assay to identify small molecule agonists of H2AX (AID 1224845; active = well fitted activation curve with a large enough effect in the signal ratio in the repeat runs, not every such curve was filed as active; the % refers to the signal ratio)
# Method in brief: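 Phospho-H2AX Ser139 measured by HTRF (ex 320 nm; em 665 and 620 nm) after 24 hr antibody incubation. Compounds, 15 concentrations, 0.76% DMSO, were applied to CHO-K1 cells for 3hr at 37C before lysis.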
# [12] = qHTS assay to identify small molecule agonists of H2AX - cell viability counter screen (AID 1224847; calls by dose curve; note: top concentration of the series differs between compounds; nearly all actives have a fitted effect of over 30% in size)
# Method in brief: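 Read-out: CellTiter-Glo luminescence, 30 min RT. Cells: wild-type CHO-K1, 1000/well, 10% FBS, plated overnight at 37C. Treatment: 15 concentrations, 3 hr, 37C, 0.76% DMSO.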
# [13] = qHTS assay to identify small molecule antagonists of the estrogen related receptor (ERR) signaling pathway from Tox21 library (AID 1224848); note: nearly all actives have a fitted effect of over 50% in size; note: potency is the fitted concentration of half-maximal effect
# Method in brief: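 Antagonist-mode screen of the Tox21 10K library in an NTP-provided ERR reporter cell line; 18 h compound exposure at 37 C, luminescence measured with ONE-Glo.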
# [14] = qHTS assay to identify small molecule agonists of the estrogen related receptor (ERR) signaling pathway from Tox21 library (AID 1224849; calls by dose curve; note: nearly all actives have a fitted effect of over 15% in size); settings: ERR reporter cell line, ONE-Glo luciferase, 18 h; at 92.4 µM (top of the series) unless noted
# Method in brief: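 We plated ERR reporter cells, waited 6 h, added compounds in DMSO by pin tool and incubated them 18 h at 37 C. ONE-Glo was then added and luminescence read after 30 min.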
# [15] = A CellTox Green Cytotoxicity Assay to monitor cytotoxicity in HEK293 cells - 0 hour (AID 1224869); note: nearly all actives have a fitted effect of over 50% in size
# Method in brief: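 Each value comes from one timepoint of a single continuous run in which HEK293 cells with CellTox Green were exposed to compound for up to 40 h at 37 C, dye fluorescence rising with cell death.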
# [16] = qHTS RealTime-Glo MT Cell Viability Assay in HepG2 cells - 40 hour (AID 1224870); note: nearly all actives have a fitted effect of over 50% in size
# Method in brief: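 Real-time viability: cells seeded at 600 per well together with NanoLuc and cell-permeant prosubstrate, compounds added after 5 h incubation. Luminescence tracked at 0, 8, 16, 24, 32 and 40 h of exposure.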
# [17] = qHTS assay to identify small molecule antagonists of the constitutive androstane receptor (CAR) signaling pathway - cell viability counter screen (AID 1224837); note: nearly all actives have a fitted effect of over 45% in size
# Method in brief: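 Fluorescence from CellTiter-Fluor served as the viability signal. Human hepatoma HepG2 cells stably bearing hCAR and CYP2B6-2.2kb received compound plus CITCO (50 nM final) for 23 hr.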
# [18] = qHTS assay to identify small molecule agonists of the hypoxia (HIF-1) signaling pathway (AID 1224846; active = well fitted activation curve with a large enough effect in the signal ratio in the repeat runs, not every such curve was filed as active; the % refers to the signal ratio)
# Method in brief: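 Measured by blue/green FRET after loading CCF4-AM: beta-lactamase expressed from a hypoxia response element in ME-180 cells. Test agents were delivered in DMSO and left 17 hrs; cells had been plated 5 hrs earlier in low-serum (0.5% dialyzed FBS) medium.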
# [19] = qHTS RealTime-Glo MT Cell Viability Assay in HepG2 cells - 24 hour (AID 1224867); note: nearly all actives have a fitted effect of over 50% in size
# Method in brief: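 Compound treatment began 5 h after plating HepG2 cells (600/well) with NanoLuc luciferase and prosubstrate. Plates stayed at 37 C for 40 h; luminescence was captured at six time points, 0 h through 40 h.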
# [20] = qHTS RealTime-Glo MT Cell Viability Assay in HEK293 cells - 32 hour (AID 1224868); note: nearly all actives have a fitted effect of over 50% in size; note: potency is the fitted concentration of half-maximal effect
# Method in brief: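 Quantitative high-throughput screen of the Tox21 10K library in HEK293: cells and RealTime-Glo reagents plated together, compound added at 5 h, luminescence monitored through 40 h at 37 C.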
# Sequence of Luciferin 4-monooxygenase (Photinus pyralis) (P08659 whole entry, looked up): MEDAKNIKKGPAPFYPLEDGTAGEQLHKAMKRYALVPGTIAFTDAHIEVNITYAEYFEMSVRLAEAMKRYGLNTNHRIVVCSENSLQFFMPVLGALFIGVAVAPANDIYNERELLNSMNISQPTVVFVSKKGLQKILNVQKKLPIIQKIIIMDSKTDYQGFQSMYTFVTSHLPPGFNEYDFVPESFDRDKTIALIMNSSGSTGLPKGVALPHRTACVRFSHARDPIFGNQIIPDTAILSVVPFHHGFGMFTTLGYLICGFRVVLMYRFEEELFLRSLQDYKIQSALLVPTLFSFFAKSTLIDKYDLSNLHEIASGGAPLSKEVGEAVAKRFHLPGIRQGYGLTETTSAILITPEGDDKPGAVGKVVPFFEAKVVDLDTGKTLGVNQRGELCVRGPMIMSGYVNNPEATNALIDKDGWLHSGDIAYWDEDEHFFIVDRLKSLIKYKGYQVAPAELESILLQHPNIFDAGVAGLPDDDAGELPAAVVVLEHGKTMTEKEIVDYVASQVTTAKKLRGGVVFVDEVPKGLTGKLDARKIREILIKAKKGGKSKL
# Sequence of Nuclear receptor subfamily 1 group I member 3 (Homo sapiens) (Q14994 whole entry, looked up): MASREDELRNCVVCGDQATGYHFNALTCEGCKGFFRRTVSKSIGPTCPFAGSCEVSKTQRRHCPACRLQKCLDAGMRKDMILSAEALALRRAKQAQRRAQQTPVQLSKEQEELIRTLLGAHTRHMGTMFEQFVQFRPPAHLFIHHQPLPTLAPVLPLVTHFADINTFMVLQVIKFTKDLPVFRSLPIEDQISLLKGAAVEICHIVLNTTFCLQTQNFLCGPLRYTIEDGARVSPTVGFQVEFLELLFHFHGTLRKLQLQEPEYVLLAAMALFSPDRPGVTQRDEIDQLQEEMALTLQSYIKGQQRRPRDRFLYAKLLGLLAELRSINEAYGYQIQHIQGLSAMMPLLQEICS
# Sequence of Thyrotropin receptor (Homo sapiens) (P16473 whole entry, looked up): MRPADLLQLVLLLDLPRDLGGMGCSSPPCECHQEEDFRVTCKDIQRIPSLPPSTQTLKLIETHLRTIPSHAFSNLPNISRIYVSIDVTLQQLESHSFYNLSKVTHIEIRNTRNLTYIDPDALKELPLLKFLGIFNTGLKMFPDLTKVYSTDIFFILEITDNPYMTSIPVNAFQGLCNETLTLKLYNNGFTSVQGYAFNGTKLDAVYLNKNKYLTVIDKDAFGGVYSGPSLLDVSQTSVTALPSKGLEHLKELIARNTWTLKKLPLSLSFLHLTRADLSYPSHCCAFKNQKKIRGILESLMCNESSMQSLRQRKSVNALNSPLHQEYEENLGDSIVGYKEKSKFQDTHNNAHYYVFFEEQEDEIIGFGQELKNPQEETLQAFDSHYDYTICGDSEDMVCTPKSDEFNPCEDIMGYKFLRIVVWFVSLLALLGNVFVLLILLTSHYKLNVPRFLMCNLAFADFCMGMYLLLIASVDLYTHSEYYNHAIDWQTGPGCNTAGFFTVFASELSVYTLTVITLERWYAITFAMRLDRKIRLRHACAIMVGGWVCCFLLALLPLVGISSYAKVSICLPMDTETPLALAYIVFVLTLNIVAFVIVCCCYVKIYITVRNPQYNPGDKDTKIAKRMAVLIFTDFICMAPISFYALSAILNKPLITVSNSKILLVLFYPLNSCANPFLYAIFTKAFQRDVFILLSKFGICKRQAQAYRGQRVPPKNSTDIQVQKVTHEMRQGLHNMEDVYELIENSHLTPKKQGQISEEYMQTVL
Compound,Potency [1],Potency [2],Potency [3],Potency [4],Potency [5],Potency [6],Potency [7],outcome [8],Potency [9],Potency [10],Potency [11],Potency [12],Potency [13],"activity change, positive = activation [14] [%]",Potency [15],Potency [16],Potency [17],outcome [18],Potency [19],Potency [20]
C1CCC(C2CCCCC2)CC1,inactive,inactive,inactive,inactive,inactive,inactive,inactive,inactive,inactive,21.9 µM (active),inactive,inactive,inactive,-6.98,inactive,inactive,,,,
CC(C1CC1)C(O)(Cn1cncn1)c1ccc(Cl)cc1 (stereo unspecified),inactive,inactive,inactive,,,inactive,,,inactive,inactive,inactive,inactive,,,inactive,inactive,inactive,inactive,inactive,
COc1cc(OC)nc(NC(=O)NS(=O)(=O)c2ncccc2OCC(F)(F)F)n1,inactive,inactive,inactive,inactive,inactive,inactive,inactive,inactive,inactive,inactive,inactive,inactive,inactive,9.4,inactive,inactive,,inactive,inactive,inactive
O=C(O)c1cccc(Cl)c1,inactive,inactive,inactive,inactive,inactive,inactive,,,inactive,inactive,inactive,inactive,,,inactive,inactive,,inactive,inactive,inactive
C[C@H]1CCC[C@H](O)CCCCCc2cc(O)cc(O)c2C(=O)O1,61.6 µM (active),inactive,inactive,inactive,inactive,,54.9 µM (active),inactive,inactive,inactive,inactive,,54.9 µM (active),-54.5,inactive,inactive,,inactive,inactive,34.9 µM (active)
CCOP(=O)(N=C1SCCS1)OCC,inactive,inactive,inactive,inactive,inactive,inactive,,,inactive,inactive,inactive,inactive,,,inactive,inactive,,inactive,inactive,inactive
CN1C[C@@H](NS(=O)(=O)N(C)C)C[C@@H]2c3cccc4c3c(cn4C)C[C@H]21,inactive,inactive,inactive,inactive,,inactive,,,inactive,,inactive,inactive,,,inactive,inactive,,inactive,inactive,inactive
CCC(=O)C(CCN(C)C)(c1ccccc1)c1ccccc1,inactive,inactive,inactive,,inactive,inactive,,,,inactive,inactive,inactive,,,inactive,inactive,,inactive,inactive,inactive
